Compounds with a hit are over-represented: about 2.3% of the library has one in this group of screens.
CHO-K1 Ca ag: counter-screen for M1 agonists: effect in parental CHO-K1 cells. Fluo-8 calcium fluorescence; scaled to maximal ATP response, vehicle zero. activation, % at 3 µM. hit rate 0.48% among 360,000. AID 602248; in the data active = activation above about 15%;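 note: untransfected CHO-K1 host cells lacking M1 receptor as counterscreen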
CHO-K1 Ca PAM: M1 PAM counterscreen hit in parental CHO-K1 cells; ATP EC20, Fluo-8 calcium fluorescence; 0% at ATP EC20, 100% at ATP max; activation, % at 3 µM; hit rate 0.02% among 360,000;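 active = activation above the run cutoff, the mean activation of all test compounds plus 3 SD, cut at about 40% in these data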;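 note: peak over basal fluorescence ratio in a 140 s read after ATP addition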
CHO-K1 Ca antag: nonselective inhibitor or artifact in parental CHO-K1 cells. AID 602250. hit rate 0.6% among 360,000. inhibition, % at 3 µM. ATP-induced calcium, Fluo-8 fluorescence;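 active = inhibition above a per-plate cutoff, the plate's mean sample inhibition plus 3 SD, cut at about 24% in these data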
M1 antag: blocks human M1 muscarinic receptor; hit rate 1.3% among 360,000; P11229; inhibition, % at 3 µM; AID 588852; CHO-K1 hM1, Fluo-8 calcium fluorescence, ACh EC80 antagonist;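 active = percent inhibition above its own plate's cutoff, namely the mean of that plate's compound wells plus 3 SD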;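 note: peak over basal fluorescence ratio during 140 s after agonist addition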
Target sequence (P11229 whole entry, looked up): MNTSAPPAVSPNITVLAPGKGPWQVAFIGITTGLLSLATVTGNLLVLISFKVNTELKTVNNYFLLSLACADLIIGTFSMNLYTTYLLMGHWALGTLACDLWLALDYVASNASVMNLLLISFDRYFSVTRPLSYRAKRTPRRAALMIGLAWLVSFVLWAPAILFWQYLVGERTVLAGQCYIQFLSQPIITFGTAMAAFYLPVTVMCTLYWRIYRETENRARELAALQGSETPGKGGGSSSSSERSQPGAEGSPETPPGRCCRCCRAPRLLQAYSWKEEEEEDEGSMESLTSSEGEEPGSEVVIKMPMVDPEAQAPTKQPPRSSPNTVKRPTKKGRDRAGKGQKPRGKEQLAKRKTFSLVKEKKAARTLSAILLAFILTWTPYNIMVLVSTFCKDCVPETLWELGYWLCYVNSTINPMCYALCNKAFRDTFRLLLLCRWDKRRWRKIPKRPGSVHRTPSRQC
CHRM1 agonist: activates human CHRM1 receptor; CHO-K1 hM1, Fluo-8 calcium fluorescence, agonist mode; 0% DMSO, 100% acetylcholine EC100; activation, % at 3 µM; hit rate 0.33% among 360,000;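 active = activation above the run's mean compound activation plus 3 SD, cut at about 16% in these data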;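 note: peak over basal fluorescence ratio within a 140 s kinetic read after compound addition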
CHRM1 PAM: positive allosteric modulators of human M1 muscarinic receptor. P11229. CHO-K1 hM1, Fluo-8 calcium fluorescence, ACh EC20; 0% = ACh EC20, 100% = maximal ACh. activation, % at 3 µM. hit rate 0.088% among 360,000. AID 588819; in the data active = activation above about 19%, passing the limit was not always enough
Hits are given with their value; - = inactive; ! = not confirmed by another sample.

SMILES	CHO-K1 Ca ag	CHO-K1 Ca PAM	CHO-K1 Ca antag	M1 antag	CHRM1 agonist	CHRM1 PAM
CC(=O)Nc1ccc(NC(=O)C(C)OC(=O)[C@@H]2CCCN2C(=O)c2cccs2)cc1 (some centres not stated)	-	-	-	-	-	-
O=C(Nc1c(Cl)cccc1Cl)Oc1cccc2cccnc12	-	-	-	-	-	-
CCOC(=O)c1[nH]c2ccc(F)cc2c1NC(=O)CCN1CCOCC1	-	-	-	-	-	-
CCCCOc1ccc(C(O)C(CN2CCCCC2)c2ccccc2)cc1 (configuration not stated)	-	-	-	34.7	-	-
Brc1cccc(-c2cnc3n2CCCCC3)c1	-	-	-	48	-	-
COc1ccc(Br)cc1C=NNS(=O)(=O)c1ccc(C)cc1	-	-	-	32.6	-	-
CCCN1C(=O)S/C(=C/c2ccc(N3CCOCC3)o2)C1=O	-	-	-	-	18.0	-
CC(=O)Nc1ccc(C(=O)OCC(=O)N(c2ccccc2)C2CCS(=O)(=O)C2)cc1 (configuration not stated)	-	-	-	-	-	-
COc1ccc(OC)c(NC(=O)C(=O)NNC(=O)C23CC4CC(CC(C4)C2)C3)c1	25	-	-	-	-	-
O=C(CCc1nnc(CCc2c[nH]c3ccccc23)o1)NC1CCC1	-	-	-	-	-	-
CCN(CC)CCN(Cc1cc2cc3c(cc2[nH]c1=O)OCO3)C(=S)NCCCOC	-	-	-	-	-	-
CCn1c(SCC(=O)NCCc2ccccc2)nnc1-c1cccs1	-	-	-	-	-	-
CCC(C)c1ccccc1OCCCCN1CCCC1 (configuration not stated)	-	-	-	48.2	-	-
O=C(CCC(=O)N(CC(=O)NC1CCCC1)c1ccccc1F)Nc1nccs1	-	-	-	-	-	-
Cc1ccc(C(=O)NCc2ccc3c(c2)OCO3)cc1Cl	-	-	24.4	-	-	-
CCCCNc1nc(Cl)nc(Nc2ccc(C)cc2)n1	-	-	-	-	-	-
COc1cccc(CC2(CO)CCN(Cc3ccc(NC(C)=O)cc3)CC2)c1	-	-	-	-	-	-
O=C(c1ccc(Cl)c([N+](=O)[O-])c1)N1CCN(Cc2ccc3c(c2)OCO3)CC1	16	-	-	-	-	-
CSc1ccc(CN2CCN(C3CCCC3)C(CCO)C2)cc1 (configuration not stated)	-	-	-	60	-	-
NS(=O)(=O)c1ccc(CCNC(=O)C(=O)NCC2OCCN2C(=O)c2ccc3c(c2)OCO3)cc1 (configuration not stated)	-	-	29	-	-	-
NCCC(=O)N1c2ccccc2Sc2ccc(Cl)cc21	-	-	-	91	-	-
Cc1ccc(/C=N/Nc2nc(C)cc(C)n2)cc1	-	-	-	-	-	-
Cc1ccccc1C(OCCN(C(C)C)C(C)C)c1ccccc1 (configuration not stated)	-	-	-	101	-	-
COc1ccc(OC)c(NC(=O)Nc2ccc3[nH]ccc3c2)c1	-	-	58.9	-	-	-
CCN(CC(=O)Nc1ccc(OC)cc1)C(=O)Cc1ccc(OC)c(S(=O)(=O)N2CCOCC2)c1	-	-	-	-	-	-
SMILES	CHO-K1 Ca ag	CHO-K1 Ca PAM	CHO-K1 Ca antag	M1 antag	CHRM1 agonist	CHRM1 PAM
Cc1ncc([N+](=O)[O-])n1CC(=O)Nc1ccc(F)cc1	-	-	-	-	-	-
CC(=O)c1cccc(N/C=C\c2nnnn2-c2ccc(F)cc2)c1	15.2	-	-	-	-	-
COc1cccc(N2CCN(C(=S)NCc3ccco3)CC2)c1	-	-	26	-	-	-
COc1ccc2c(c1OC)C(=O)N(c1cccc(NC(C)=O)c1)C2	-	-	-	-	-	-
Cc1ccc(S(=O)(=O)N(C)CC(=O)Nc2nc3ccccc3s2)cc1	-	-	23.9	-	-	-
COC(=O)CCC(=O)N1CCOCCOCCOCC1	15.8	-	-	-	-	-
COc1ccc(CNC[C@@H](CCCCN(C)Cc2ccc(OC)cc2)N2C[C@H](c3ccccc3)N(CCc3ccc(Cl)c(Cl)c3)C(=O)C2=O)cc1	30.0	-	-	-	21.3	-
